Tau ThT inhib: inhibitors of human tau fibril formation, thioflavin T binding; P10636; recombinant tau K18 P301L, heparin-induced fibrillization, ThT fluorescence; Potency, µM (series often up to 57.4 µM), without a hit: top-dose activity, negative = inhibition, hits mostly inhibitors; 270,000 compounds, 2.1% hits; also: nearly all actives have a fitted effect of over 55% in size
Target sequence (P10636 561-689 P618L limits assumed): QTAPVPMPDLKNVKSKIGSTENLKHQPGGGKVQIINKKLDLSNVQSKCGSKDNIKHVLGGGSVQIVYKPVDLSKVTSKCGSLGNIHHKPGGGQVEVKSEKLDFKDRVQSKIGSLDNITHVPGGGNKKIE
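Heparin-induced fibrillization of the P301L-mutant K18 repeat-domain fragment of human tau was followed by ThT binding in quantitative high-throughput format.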
RGS12 GoLoco inh: RGS12 GoLoco-Gai1 interaction inhibition. P63096. Gai1:RGS12 GoLoco peptide FP, rhodamine, 10 min. Potency, µM (doses to about 61.6 µM), for the others: at the highest dose activity, negative = inhibition, hits mostly inhibitors. 230,000 compounds, 0.44% hits. AID 880; active = well fitted inhibition curve with a large enough effect, not every such curve was filed as active; inactive = no such curve, though single readings can be large or run the other way; also: nearly all actives have a fitted effect of over 30% in size
Target sequence (P63096 whole entry, looked up): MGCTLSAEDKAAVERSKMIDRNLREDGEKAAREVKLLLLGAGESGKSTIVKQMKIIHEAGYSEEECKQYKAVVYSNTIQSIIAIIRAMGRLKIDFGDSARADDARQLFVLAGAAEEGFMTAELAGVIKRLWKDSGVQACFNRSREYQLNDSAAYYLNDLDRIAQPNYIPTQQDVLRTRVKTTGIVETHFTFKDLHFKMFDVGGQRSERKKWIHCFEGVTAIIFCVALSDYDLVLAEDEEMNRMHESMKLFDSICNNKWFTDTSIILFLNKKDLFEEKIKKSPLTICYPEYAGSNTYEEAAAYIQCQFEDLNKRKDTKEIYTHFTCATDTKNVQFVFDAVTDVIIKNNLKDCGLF
TexasRed fluor: alters Texas Red total fluorescence, flagging assay interference | TRb/SRC2 Texas Red total fluorescence interference | Potency, µM (series often up to 106 µM), for inactives: at the top dose fluorescence change, negative = quenching | 280,000 compounds, 0.29% hits | AID 1479; active = well fitted curve in either direction with a large enough effect; inconclusive = small, poorly fitted or top-dose-only effect
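Human TRβ ligand-binding domain (0.6 uM) and Texas Red SRC2 peptide (20 nM) in Tris buffer with 1 uM T3 and 5% DMSO were incubated with pinned compound for 5 hr at ambient temperature. Total fluorescence was computed as S + 2P (555/632 nm).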
Tau fluor counter: counter-screen for tau fibril formation inhibitors; 280,000 compounds, 0.93% hits; tau K18 P301L Alexa594 fluorescence, heparin fibrillization; Potency, µM (doses to about 57.7 µM), without a hit: at the top dose activity change, negative = decrease; also: nearly all actives have a fitted effect of over 55% in size
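Human tau K18 P301L (15 uM unlabeled, 0.24 uM Alexa 594-labeled) in 100 mM sodium acetate pH 7 with 20 uM heparin, 6 hr at 37 C. ThT 30 uM added, 1 hr ambient; Alexa 594 FP and total fluorescence read at 555/632 nm.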
Tau fibril FP: inhibitors of human tau fibril formation; 280,000 compounds, 0.39% hits; P10636; K18 P301L tau heparin fibrillization, Alexa594 FP, 6 h; Potency, µM (titrated, usually from 57.7 µM), without a hit: top-dose activity, negative = inhibition, most hits filed as inhibitors; also: nearly all actives have a fitted effect of over 55% in size
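Recombinant K18 P301L […], labeled with Alexa 594 at 0.24 uM over 15 uM unlabeled; heparin inducer 20 uM final; 37 C, 6 hr; FP endpoint.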
TRb-SRC2 inh: TRbeta-SRC2 interaction inhibition. P10828. TRbeta-SRC2 peptide binding, fluorescence polarization; receptor liganded with 1 µM T3. Potency, µM (doses to about 106 µM), inactives show at the top dose activity change, negative = inhibition, usual class: inhibitors. 280,000 compounds, 0.065% hits. AID 1469;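 also: plate controls were bound peptide for no effect and peptide without receptor for full effect; nearly all actives have a fitted effect of over 50% in size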
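Human TRb LBD (0.6 uM) plus Texas Red-labeled SRC2 peptide (20 nM), 1uM T3, 5% DMSO, 5 hr at ambient temperature. Decreased polarization (555/632 nm) flags inhibition; data normalized to free and bound peptide controls.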
Numbers without * were called inactive; ? = inconclusive; · = no result given; ! = not active in a repeat; [ ] = another dose, or the depositor's remark. Compounds with a hit are over-represented: about 3.1% of the library has one in this group of screens. Unless noted, calls follow the shape of the dose curve; as a rule, active = well fitted curve in the direction sought with a large enough effect; inconclusive = small, poorly fitted or top-dose-only effect, or another doubt; inactive = no such curve, though single readings can be large; an effect the other way counts as inactive or inconclusive. Unless noted, % is scaled to controls: 0 for no effect and ±100 for the full control effect; potency is read from the fitted curve at half-maximal effect.

SMILES	Tau ThT inhib	RGS12 GoLoco inh	TexasRed fluor	Tau fluor counter	Tau fibril FP	TRb-SRC2 inh
O=C1c2ccccc2-c2onc3c(Oc4ccccc4)cc(O)c1c23	18µM*	113%	35µM*[fluorescent]	?	-7%	-12%
CO[C@]12C[C@@H](COC(=O)c3cncc(Br)c3)CN(C)[C@@H]1Cc1cn(C)c3cccc2c13	?	13µM*!	0%	-9%	-2%	-4%
Cc1cc(NC(=O)Nc2ccc3c(ccn3C)c2)sn1	?	14%	-6%	13µM*[quencher]	?	4%
C=CCn1c(C#N)c(N)sc1=N	?	·	-1%	?	-2%	-2%
CC(O)c1n(C)c(Cl)c[n+]1C (centres undefined)	-3%	13µM*	0%	-7%	-4%	3%
Cc1ccc(NC2=C(Cl)C(=O)c3ccccc3C2=O)cc1	2.2µM*	·	-1%	?	?	-1%
CC(C)(C)OC(=O)N/N=C\c1ccc(OC(=O)c2ccco2)cc1	?	3%	-2%	-20%	-1%	7%
CCN1C(=O)CS/C1=N\S(=O)(=O)c1ccc(Cl)cc1	-3%	13%	0%	-6%	-2%	-2%
Cc1nn2c(NCc3ccccn3)cc(C(C)C)nc2c1-c1ccccc1	?	12%	-1%	?	15%	3%
CC(=O)NCC(=O)OCC(=O)c1ccccc1	-8%	7%	-2%	-4%	2%	-5%
O=C(N/N=C/c1cccnc1)c1ccc(S(=O)(=O)N2CCCCCC2)cc1	-6%	1%	-1%	-16%	-10%	6%
COc1ccc2c(c1)Cc1sc(NC(=O)c3cccc(Br)c3)nc1-2	4µM*	·	-2%	?	-6%	4%
Cc1ccc(N2C(=O)CSCC2=O)cc1	-6%	-5%	-2%	-1%	5%	3%
COc1ccc2c(c1)-c1nc(/N=C/c3ccc(O)c(OC)c3)sc1CC2	32µM*	-15%	-1%	-24%	?	1%
Cc1sc2nc(CC(=O)NN)[nH]c(=O)c2c1C	-14%	-3%	-1%	-12%	-4%	-2%
COc1cccc(NC(=O)Nc2nnc(N3C(C)CCCC3C)s2)c1 (centres undefined)	?	5%	-2%	10µM*[quencher]	?	2%
CCOC(=O)c1sc2nc(C)nc(Nc3ccc(OC)cc3)c2c1C	?	2%	-3%	-17%	1%	-1%
CCOC(=O)c1c(/N=C/c2ccccc2O)sc2c1CCC2	-18%	·	-2%	-20%	5%	-1%
O=C(Nc1ccc(Nc2ccncc2)cc1)c1ccc([N+](=O)[O-])cc1	?	13%	-3%	-13%	7%	-2%
Cc1cc(C)cc(NC(=O)c2cc(C)nn2C)c1	-11%	3%	1%	-9%	-8%	-6%
CCN(Cc1ccncc1)Cc1cn(C)nc1-c1ccc(Oc2ccccc2)cc1	?	16%	-3%	-12%	-2%	-3%
CN(C)c1ccc(C(=N)c2ccc(N(C)C)cc2)cc1	·	21%	-1%	·	·	-2%
O=C(Nc1ccccc1)C1=C(c2ccccc2)S(=O)(=O)CCS1(=O)=O	28µM*	118%	3%	-20%	22µM*	-29%
COc1ccc(NC(=O)Cn2c(=O)n(Cc3nc(-c4ccccc4)no3)c(=O)c3ccccc32)cc1Cl	?	·	-3%	-6%	?	3%
Cc1cccc(C)c1OCC(=O)Nc1ccc(S(=O)(=O)Nc2ccccn2)cc1	-14%	-4%	71µM*[quencher]	-15%	-1%	-6%
SMILES	Tau ThT inhib	RGS12 GoLoco inh	TexasRed fluor	Tau fluor counter	Tau fibril FP	TRb-SRC2 inh
COc1ccc(C(=O)Oc2ccc(/C=N/NC(=O)c3ccccc3OC)cc2[N+](=O)[O-])cc1	?	2%	0%	-8%	-14%	12%
CCCCn1c(/C=C/c2ccco2)nc2ccccc21	?	184%	11%	-12%	-3%	-5%
Nc1ccc(N2CCOCC2)c2nonc12	14µM*	3%	-7%	?	?	?
COc1ccc(-c2[nH]c(-c3ccc(SC)cc3)nc2SCC(=O)Nc2nccs2)cc1	?	-5%	-6%	7.1µM*[quencher]	8%	4%
CC(C)c1nc(Cl)c(C#N)c2c1COC(C)(C)C2	-6%	7%	0%	-14%	-3%	5%
COc1ccc(C(=O)c2sc(Nc3cccc(OC)c3)c(C(=O)Nc3cccc(C)c3C)c2N)cc1	18µM*	0%	-2%	?	-8%	-2%
O=C(O)c1ccc(N=Nc2c(O)[nH]c3ccccc23)cc1	16µM*	3%	-6%	-10%	5%	-10%
CCn1cc(CNCc2c(C(=O)N3CCCCC3)nc3c(C)cccn23)cn1	-15%	9%	-3%	-16%	-12%	0%
N#Cc1ccc(NC(=O)c2nc(-c3ccccc3)n(-c3ccccc3)n2)cc1	0%	-7%	0%	-17%	0%	17%
Cc1ccccc1NC(=O)Cn1c(=O)n(CCC(=O)NCc2ccc3c(c2)OCO3)c(=O)c2sccc21	1%	·	-65%	-6%	?	-3%
Cc1ccc(N2C(=O)[C@@H]3[C@H](C2=O)C2c4ccccc4C=CN2[C@@H]3C(=O)c2ccco2)cc1 (some centres undefined)	25µM*	118%	-2%	-22%	?	3%
CCOC(=O)Cc1csc(NC(=O)c2ccc(C)cc2)n1	-12%	10%	1%[53 µM]	-12%	-5%	2%[53 µM]
CC(=O)OCc1c(C)cc(C)c(/C=C(/C#N)C(N)=O)c1C	-1%	15%	0%	1%	-5%	-5%
N#Cc1ccc(NC(=O)Nc2cccc(C#N)c2)cc1	?	7%	1%	?	?	9%
Cc1oc(/N=C/c2c(O)ccc3ccccc23)c(C#N)c1C	18µM*	12%	6%	-30%	?	12%
Nc1ncc(N=Nc2cc(C(=O)O)ccc2Cl)s1	14µM*	-2%	71µM*[quencher]	-28%	?	19%
O=[N+]([O-])c1ccc(O)c(C2=NNC(c3ccccc3F)C2)c1 (centres undefined)	16µM*	13%	-4%	-26%	6%	6%
COc1ccc2nc(NNC(=O)c3cc(=O)c4ccccc4o3)sc2c1	4.5µM*	-1%	-2%	?	-20%	4%
